{"source": "PubChem BioAssay AID977608", "origin": "cited, not measured here", "experiment": "protein-ligand inhibition affinities from structures – PDB-derived complexes (AID 977608)", "note": "Screen size: about 4,300 compounds; about 4,300 (100%) were called active. No cut-off is given here; in the data, nearly all actives have IC50 up to about 1400 µM. The set was probably picked from earlier hits. Some of the results follow.", "data": [{"compound": "COc1ccc(C[C@H](NC(=O)[C@@H](C)NC(=O)CN2CCOCC2)C(=O)N[C@@H](CC2CCCCC2)[C@@H](O)[C@H](C)CO)cc1", "values": [{"measurement": "IC50", "setting": "literature IC50, protein: yCP, PDB entry 4qls", "value": "0.036 µM (active)"}]}, {"compound": "COc1ccc(C[C@H](NC(=O)[C@H](C)NC(=O)CN2CCOCC2)C(=O)N[C@@H](CC2CCCCC2)[C@@H](O)[C@H](C)CO)cc1", "values": [{"measurement": "IC50", "setting": "literature IC50, protein: yCP, PDB entry 4qlq", "value": "0.0066 µM (active)"}]}, {"compound": "O=C(COc1ccccc1[P+](O)(O)O)NC1CCCC1", "values": [{"measurement": "IC50", "setting": "literature IC50, protein: 14-3-3 protein sigma, PDB entry 4dhn", "value": "128 µM (active)"}]}, {"compound": "O=C(COc1ccccc1[P+](O)(O)O)NC1CCCCC1", "values": [{"measurement": "IC50", "setting": "literature IC50, protein: 14-3-3 protein sigma, PDB entry 4dht", "value": "15 µM (active)"}]}, {"compound": "O=C(CS)NCCCCCC(=O)Nc1ccccc1", "values": [{"measurement": "IC50", "setting": "literature IC50, protein: Schistosoma mansoni histone deacetylase 8, HDAC8, PDB entry 4cqf", "value": "50 µM (active)"}]}, {"compound": "C[C@@H](O)[C@H](NC(=O)Cc1cc(Cl)cc(Cl)c1)C(=O)NCC(=O)NCC=N", "values": [{"measurement": "IC50", "setting": "literature IC50, protein: Protease AVP8, PDB entry 4piq", "value": "0.08 µM (active)"}]}, {"compound": "CC(=O)Nc1cccc(C2=CC(C)N(O)c3ccccc32)c1", "note": "(stereo not drawn)", "values": [{"measurement": "IC50", "setting": "literature IC50, protein: Bromodomain-containing protein 4, PDB entry 4meo", "value": "250 µM (active)"}]}, {"compound": "N=C1C(NS(=O)(=O)c2ccccc2)C(=O)NC(=O)N1Cc1ccccc1", "note": "(stereo not drawn)", "values": [{"measurement": "IC50", "setting": "literature IC50, protein: Glucose-1-phosphate thymidylyltransferase (RmlA), PDB entry 3zlk", "value": "1.32 µM (active)"}, {"measurement": "IC50", "setting": "literature IC50, protein: Glucose-1-phosphate thymidylyltransferase (RmlA), PDB entry 4ASP", "value": "1.32 µM (active)"}]}, {"compound": "C/C(=C\\Cc1c(O)c(Cl)c(C)c(C=O)c1O)CC/C=C(\\C)[C@H](C)O", "values": [{"measurement": "IC50", "setting": "literature IC50, protein: Alternative oxidase, mitochondrial, PDB entry 3vva", "value": "0.00048 µM (active)"}]}, {"compound": "CCc1nc(N)nc(N)c1-c1ccc(NCc2cc(F)cc(F)c2)cc1", "values": [{"measurement": "IC50", "setting": "literature IC50, protein: human Renin, PDB entry 2g24", "value": "4 µM (active)"}]}, {"compound": "N#Cc1csc(NC(=O)CN2C(=O)CCc3ccccc32)c1-c1ncn[nH]1", "values": [{"measurement": "IC50", "setting": "literature IC50, protein: Mitogen-activated protein kinase 10, PDB entry 3rtp", "value": "0.007 µM (active)"}]}, {"compound": "H-HVAVENAL-OH", "values": [{"measurement": "IC50", "setting": "literature IC50, protein: HLA class I histocompatibility antigen, B-39 alpha chain, PDB entry 4o2f", "value": "0.387 µM (active)"}]}, {"compound": "CC(C)C[C@H](NC(=O)[C@H](C)NC(=O)[C@H](CC(N)=O)NC(=O)[C@H](CCC(=O)O)NC(=O)[C@@H](NC(=O)[C@H](C)NC(=O)[C@@H](NC(=O)[C@H](Cc1cnc[nH]1)NC(=O)[C@@H](N)CO)C(C)C)C(C)C)C(=O)O", "values": [{"measurement": "IC50", "setting": "literature IC50, protein: HLA class I histocompatibility antigen, B-39 alpha chain, PDB entry 4o2e", "value": "0.01 µM (active)"}]}, {"compound": "O=C(CC[C@H](NC(=O)c1ccc(C#Cc2ccccc2)cc1)C(=O)NO)NCCCO", "values": [{"measurement": "IC50", "setting": "literature IC50, protein: UDP-3-O-[3-hydroxymyristoyl] N-acetylglucosamine deacetylase, PDB entry 4j3d", "value": "0.0053 µM (active)"}]}, {"compound": "CCCCn1c(-c2c(C)ccc3[nH]ncc23)c[n+]2c3c(=O)[nH]c(=O)n(C)c3[nH]c12", "values": [{"measurement": "IC50", "setting": "literature IC50, protein: EPH receptor A3, PDB entry 4gk4", "value": "0.014 µM (active)"}]}, {"compound": "H-AAAAAAA-OH", "values": [{"measurement": "IC50", "setting": "literature IC50, protein: Insulin-degrading enzyme(IDE), PDB entry 2jbu", "value": "400 µM (active)"}]}, {"compound": "COc1ccc2c(c1)C1=NN(C(=O)CO)[C@H](c3ccc(OC(F)(F)F)c(F)c3)[C@@H]1CC2", "values": [{"measurement": "IC50", "setting": "literature IC50, protein: Receptor-interacting serine/threonine-protein kinase 1 (C34A, C127A, C233A, C240A mutation), PDB entry 4iti", "value": "0.44 µM (active)"}]}, {"compound": "O=C(O)/C(S)=C/c1c(Cl)ccc(Cl)c1Cl", "values": [{"measurement": "IC50", "setting": "literature IC50, protein: Beta-lactamase 2 BcII MBL, PDB entry 4tyt", "value": "0.02 µM (active)"}]}, {"compound": "CC(C)C[C@H](C[P+](O)(O)[C@@H](N)CCc1ccccc1)C(=O)N[C@@H](Cc1c[nH]c2ccccc12)C(N)=O", "values": [{"measurement": "IC50", "setting": "literature IC50, protein: Endoplasmic reticulum aminopeptidase 2, PDB entry 4jbs", "value": "0.011 µM (active)"}]}, {"compound": "O=C1NCc2ccc(Cl)cc21", "values": [{"measurement": "IC50", "setting": "literature IC50, protein: Chymase, PDB entry 4k5z", "value": "1000 µM (active)"}]}, {"compound": "O=C(c1ccc(O)cc1)N1CCOCC1", "values": [{"measurement": "IC50", "setting": "literature IC50, protein: Heat shock protein HSP 90-alpha, PDB entry 4egh", "value": "550 µM (active)"}]}, {"compound": "N=Cc1ncc(C(=O)NCc2ccccc2)cn1", "values": [{"measurement": "IC50", "setting": "literature IC50, protein: Protease AVP2, PDB entry 4pid", "value": "24 µM (active)"}]}, {"compound": "Nc1nonc1C(=O)c1cccc(OCc2nc3ccccc3[nH]2)c1", "values": [{"measurement": "IC50", "setting": "literature IC50, protein: Adenylate cyclase type 10 hsolAC, PDB entry 4oya", "value": "0.36 µM (active)"}]}, {"compound": "COc1cccc(C(=O)c2nonc2N)c1", "values": [{"measurement": "IC50", "setting": "literature IC50, protein: Adenylate cyclase type 10 hsolAC, PDB entry 4oym", "value": "11 µM (active)"}]}, {"compound": "CCOC(=O)COc1cccc(C(=O)c2nonc2N)c1", "values": [{"measurement": "IC50", "setting": "literature IC50, protein: Adenylate cyclase type 10 hsolAC, PDB entry 4oyb", "value": "1.6 µM (active)"}]}, {"compound": "Nc1nonc1C(=O)c1ccccc1", "values": [{"measurement": "IC50", "setting": "literature IC50, protein: Adenylate cyclase type 10 hsolAC, PDB entry 4oyi", "value": "19 µM (active)"}]}, {"compound": "CCCCCCCCCCCCCCCn1cc[n+](CC([P+](O)(O)O)[P+](O)(O)O)c1", "values": [{"measurement": "IC50", "setting": "literature IC50, protein: Squalene synthase, HsSQS, PDB entry 3wcl", "value": "0.26 µM (active)"}, {"measurement": "IC50", "setting": "literature IC50, protein: Squalene synthase, TcSQS, PDB entry 3wcg", "value": "0.14 µM (active)"}]}, {"compound": "CCCCCCCCCCCCCCCn1cc[n+](CC(O)([P+](O)(O)O)[P+](O)(O)O)c1", "values": [{"measurement": "IC50", "setting": "literature IC50, protein: Squalene synthase, HsSQS, PDB entry 3wci", "value": "0.27 µM (active)"}]}, {"compound": "CCCCn1cc[n+](CC(O)([P+](O)(O)O)[P+](O)(O)O)c1", "values": [{"measurement": "IC50", "setting": "literature IC50, protein: Farnesyl pyrophosphate synthase, PDB entry 4ga3", "value": "0.03 µM (active)"}]}, {"compound": "FC(F)(F)c1ccc(CNc2ccc(Cc3c[nH]c4ncccc34)cn2)cc1", "values": [{"measurement": "IC50", "setting": "literature IC50, protein: Mast/stem cell growth factor receptor Kit, PDB entry 4hvs", "value": "0.016 µM (active)"}]}, {"compound": "COc1cnc2[nH]cc(Cc3ccc(NCc4ccc(C(F)(F)F)cc4)nc3)c2c1", "values": [{"measurement": "IC50", "setting": "literature IC50, protein: Macrophage colony-stimulating factor 1 receptor (C667T, C830S, C907T mutation), PDB entry 4hw7", "value": "0.062 µM (active)"}]}]}
